Source: PubChem BioAssay
Shown are actives, neighbours in structure and some others; about 6.2% of the full set was active somewhere.
FMDV inh = antivirals against foot and mouth disease virus; FMDV antiviral cell-based qHTS; Potency, µM (series often up to 57.9 µM), actives largely listed as inhibitors; 410,000 tested, 1.2% active; calls by dose curve; tested in HEK293T cells; also: read-out not given here; nearly all actives have a fitted effect of over 45% in size
HCMV inh = blocks human cytomegalovirus replication; HFF cells, HCMV-luciferase reporter, 72 h; active compounds read low; activity change, negative = inhibition, % at 57.5 µM; 410,000 tested, 4.5% active; AID 1259415; in the data active = activity change below about -60%; inconclusive = no clear call, values can overlap the other calls; inactive = above about -39%
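Luciferase read-out from HCMV-luciferase-infected HFFs (MOI 1 PFU/cell) 72 h post infection at 37C; compounds added after 16 h cell attachment; activity normalized between buffer-only basal and Salinomycin (10uM) inhibitor controls.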
Marburg entry inh = inhibitors of Marburg virus binding or cell entry; Marburg virus pseudotyped entry inhibition, cell reporter; Potency, µM (top dose mostly 37.8 µM), hits mostly inhibitors; 300,000 tested, 1.8% active; AID 540276; calls by dose curve; tested in HEK293 cells
LASV entry inh = Lassa virus entry inhibition. Lassa virus pseudotype entry inhibition, cell reporter. Potency, µM (doses to about 37.9 µM), usual class: inhibitors. 300,000 tested, 1.2% active; calls by dose curve; tested in HEK293 cells; also: nearly all actives have a fitted effect of over 50% in size
A number is an active result; . = inactive; ? = inconclusive; / = no result shown; ! = not active in a repeat.

SMILES | FMDV inh | HCMV inh | Marburg entry inh | LASV entry inh
CC(C)(O)[C@@H]1Cc2c(ccc3ccc(=O)oc23)O1 | . | . | . | .
O=C1CC(c2ccccc2)CC(O)=C1C=Nc1ccccc1O (configuration not stated) | . | -74.9 | / | /
O=C(Nc1ccc(N2CCCCCC2)cc1)c1cccc(S(=O)(=O)N2CCOCC2)c1 | ? | -74 | ? | ?
CCc1c(C)[nH]c2ccc(OC)cc2c1=S | . | -71 | . | .
CC(C)N(CCC(=O)c1ccc2ccccc2c1)Cc1ccccc1 | . | -77.2 | 12.6µM | 5.17µM
CCCOc1ccc(C(=O)CCN2CCN(C(=O)OCC)CC2)cc1 | . | . | . | ?
CCCCc1c(C)nc2c(-c3ccc(Cl)cc3)c(C)[nH]n2c1=O | . | . | . | .
CCc1ccc(N/C(=N/c2nc(C)cc(C)n2)NC(C)=O)cc1 | . | -60 | / | /
O=C(CC1(CC2=NS(=O)(=O)c3ccccc3N2)CCCC1)NCCc1ccccc1 | . | -68 | / | /
O=C(Nc1cccc(S(=O)(=O)Nc2ccc(Cl)cc2)c1)c1cc2c(s1)CCCC2 | . | -74.8 | ? | ?
COc1cccc(-n2nnnc2S(C)(=O)=O)c1 | ? | / | ? | 8.9µM
O=C(Oc1ccccc1N1C(=O)CCC1=O)c1ccco1 | . | . | . | .
Nc1nc(SCc2ccccc2)c2[nH]cnc2n1 | . | . | / | /
O=S(=O)(Cc1ccccc1)Nc1cccc(Br)c1 | . | . | / | /
CCOc1ccc(C(=O)OCC(=O)Nc2cccc(S(=O)(=O)N3CCCC3)c2)cc1 | . | . | . | ?
O=C1C=CC(=O)N1CCCCCCN1C(=O)C=CC1=O | 39.8µM | -101.6 | ? | ?
O=C(COC(=O)CNC(=O)c1ccco1)Nc1ncc(Cl)cc1Cl | . | -100.2 | / | /
CS(=O)(=O)N(CC(=O)N1CCN(c2ccccc2)CC1)C1CCCCC1 | . | . | . | .
Cc1cccc(-n2ncc3c2CCCC3NC(=O)CN2CCOC2=O)c1C (configuration not stated) | . | . | / | /
O=C(O)C1CCC(CNS(=O)(=O)c2ccc(Cl)cc2)CC1 (configuration not stated) | . | . | . | .
O=C(Cc1cccs1)NCCSc1c(-c2ccc(Cl)cc2)[nH]c2ccccc12 | 22µM | ? | ? | 16µM
CCn1c(C(=O)NCc2cccc(Br)c2)cc2oc3ccccc3c21 | . | -81.7 | ? | /
Cc1cc(N2CCN(c3ccccc3)CC2)nc(-n2nc(C)cc2C)n1 | ? | . | ? | .
COCC(C)n1c(C)cc(C(=O)CSc2ncccn2)c1C (configuration not stated) | . | . | . | .
Nc1[nH]c2cc([N+](=O)[O-])ccc2c1-c1ccccn1 | . | . | . | .
SMILES | FMDV inh | HCMV inh | Marburg entry inh | LASV entry inh
CNS(=O)(=O)c1cn(CC(=O)Nc2cccc(OC)c2)cc1S(=O)(=O)NC | . | . | / | .
Cc1cccc(C(=O)NCC(=O)N2CCN(S(=O)(=O)c3ccc4c(c3)OCCO4)CC2)c1 | . | . | / | /
O=C(CSc1nc2ccccc2n1-c1ccccc1)Nc1ncc(Cl)cc1Cl | . | ? | 1.12µM | 2.51µM
Fc1ccc(Oc2nccc(-c3ccc(Cl)cc3)n2)cc1 | . | . | . | ?
COc1ccc(NC(C)C(=O)Nc2cc(C(F)(F)F)ccc2N2CCOCC2)c(OC)c1 (configuration not stated) | . | . | ? | .
Cc1ccc(S(=O)(=O)N/N=C\c2cc([N+](=O)[O-])ccc2Cl)cc1 | / | -90 | ? | ?
CC(NC(=S)NCCCN1CCOCC1)C1CC2CCC1C2 (configuration not stated) | . | . | . | .
Cc1ccc(N(CC(=O)NCCc2ccccc2)C(=O)c2csnn2)cc1 | . | -87.6 | . | .
Cc1ccc(N2CCN(c3ccc(C)cc3)C2c2ccncc2)cc1 | ? | . | ? | .
S=c1[nH]nc(COc2ccccc2)n1/N=C/C=C/c1ccco1 | . | . | . | 0.79µM
Nc1cccc2nsnc12 | . | . | ? | .
CCCCOC(=O)c1ccc(Nc2ncnc3[nH]ncc23)cc1 | . | . | / | .
CCc1cccc(C)c1NC(=O)C(CC)n1nc(C)c2c(C)n(-c3ccccc3)nc2c1=O (configuration not stated) | . | . | / | .
CCOC(=O)C1CCN(c2nc(C)nc3c2oc2ccccc23)CC1 | ? | . | . | .
Cc1ccccc1OCCSc1nnc(-c2ccncc2)n1C | . | . | . | .
Cn1c(C(=O)NCc2cccs2)cc2oc3ccccc3c21 | . | -79.9 | 0.447µM | 0.501µM
COc1cccc(-n2c(/C=C/c3ccccc3O)nc3ccccc3c2=O)c1 | . | ? | / | ?
COc1ccc(Nc2nc(N3CCCC3)nc3ccccc23)c(OC)c1 | / | ? | ? | 16.4µM
COc1ccc(CNC(=O)c2cc3oc4ccccc4c3n2C)cc1OC | . | ? | 5.01µM | /
COc1cccc(Nc2nc(N)nc(CCl)n2)c1 | . | -79.6 | ? | ?
Cc1ccc(NC(=O)C(=O)Nc2ccccn2)cc1 | ? | . | 1.1µM | 2.9µM
Cc1ccc(Cl)cc1N1CCN(C(=O)C2CCN(S(C)(=O)=O)CC2)CC1 | ? | -64 | ? | .
COc1ccccc1CNc1nc(NCc2cnc(C)cn2)c2sccc2n1 | . | . | / | /
Cc1ccc(Cl)cc1N1CCN(C(=O)CN(c2ccccc2)S(=O)(=O)N(C)C)CC1 | 20µM | . | . | .
Cc1cccc(C(=O)NNC(=S)NC(=O)c2cccs2)c1 | . | . | ? | ?
SMILES | FMDV inh | HCMV inh | Marburg entry inh | LASV entry inh
N#Cc1c(SC(C(=O)O)c2ccccc2)nc2c(c1-c1cccs1)CCCC2 (configuration not stated) | . | . | . | .
CC(C)C[C@H](NC(=O)c1nc[nH]c1C(=O)NC1CCNCC1)C(=O)OC(C)(C)C | . | . | / | /
CN(Cc1ccccc1)C(=O)c1cccc(NC(=O)Cc2ccc(NC(=O)C3CCCN(C(=O)C4CCC4)C3)cc2)c1 (configuration not stated) | . | . | / | /
CC(=O)c1cccc(CN2CCC(C(=O)Nc3cccc(-c4ccn[nH]4)c3)CC2)c1 | 32µM | ? | ? | .
CCN(CC(=O)NCc1cccs1)C(=O)Cc1ccc(Cl)c(Cl)c1 | . | . | . | .
CCn1nnc2cc(C(=O)N3CCC(C(=O)OC)CC3)ccc21 | . | . | . | .
Oc1ccc2c3c1O[C@H]1c4oc5ccccc5c4C[C@@]4(O)C(C2)N(CC2CC2)CCC314 (some centres not stated) | / | / | 10.3µM | /
CCOC(=O)N1CCN(C(=O)c2ccc(Cn3c(=S)[nH]c4ccc(Br)cc4c3=O)cc2)CC1 | ? | -95 | ? | 4µM
O=C(c1cccc(Cl)c1)c1nn(-c2ccccc2)c(=O)cc1C(F)(F)F | ? | -72 | . | .
COc1ccc(CC(=O)Nc2nc3c(s2)CCCC3)cc1 | . | . | 2.5µM | 4µM
Cc1cc(C)c2nc(-c3ccccn3)cc(C(=O)NCCc3ccc(S(N)(=O)=O)cc3)c2c1 | . | . | . | .
CC(C)NC(=O)COC(=O)c1cc(=O)[nH]c2ccccc12 | . | . | . | .
Cn1cc(Br)c(C(=O)Nc2ccc3c(C(F)(F)F)cc(=O)oc3c2)n1 | . | . | / | /
